Giardia FBPA inh: qHTS Assay for Inhibitors of Fructose-1,6-bisphosphate Aldolase from Giardia Lamblia. A8B2U2. purified Giardia FBPA. Potency, µM (series often up to 59.6 µM), for inactives: at the top dose activity, negative = inhibition, usual class: inhibitors. actives 0.71% (n = 290,000). AID 2451, 2010; further: potency means the concentration at half of the fitted maximal effect; nearly all actives have a fitted effect of over 55% in size
Target sequence (A8B2U2 whole entry, looked up): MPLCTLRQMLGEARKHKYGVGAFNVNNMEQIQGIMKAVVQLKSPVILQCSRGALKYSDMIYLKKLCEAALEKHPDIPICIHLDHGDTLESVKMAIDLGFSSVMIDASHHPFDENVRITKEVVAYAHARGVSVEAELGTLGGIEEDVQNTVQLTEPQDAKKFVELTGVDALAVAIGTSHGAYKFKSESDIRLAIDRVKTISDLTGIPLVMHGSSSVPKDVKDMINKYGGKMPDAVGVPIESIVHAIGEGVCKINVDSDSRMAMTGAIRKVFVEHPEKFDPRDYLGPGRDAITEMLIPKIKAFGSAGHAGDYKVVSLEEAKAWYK
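Giardia FBPA (40 nM reagent) was preincubated 10 min at RT with compound (up to 57.5 uM final), then substrate plus GAPDH/TPI/NAD/arsenate coupling system with diaphorase/resazurin was added; resorufin fluorescence (525/598 nm) was read after 20 min.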
Sm TGR block: qHTS Assay for the Inhibitors of Schistosoma Mansoni Peroxiredoxins; purified TGR, DTNB reduction, TNB absorbance 405 nm; actives 3% (n = 360,000); Schistosoma mansoni thioredoxin glutathione reductase (TGR), Q962Y6; Potency, µM (titrated, usually from 114 µM), for inactives: top-dose activity change, negative = inhibition, most hits filed as inhibitors; AID 485364, 2010; further: potency means the concentration at half of the fitted maximal effect; nearly all actives have a fitted effect of over 60% in size
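First, TGR (20 nM dispensed) and NADPH were mixed with compound. Second, a 15 min room-temperature incubation followed. Third, further NADPH and then DTNB were added to start the reaction. Finally, TNB absorbance was monitored kinetically.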
HCMV antiviral: qHTS Assay for inhibitors of the human cytomegalovirus (HCMV) | HFF cells, HCMV-luciferase reporter, 72 h; stronger effect = lower value | activity change, negative = inhibition, % at 57.5 µM | actives 4.5% (n = 410,000); in the data active means activity change below about -60%; inconclusive means no clear call, values can overlap the other calls; inactive means above about -39%
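Compounds were evaluated in HFFs infected with an HCMV luciferase reporter virus (MOI 1 PFU/cell). Luciferase in lysates collected 72 h post infection served as the replication measure.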
Pf growth 96h: Primary qHTS for delayed death inhibitors of the malarial parasite plastid, 96 hour incubation; P. falciparum luciferase reporter growth, 96 h; Potency, µM (doses to about 28.7 µM), without a hit: at the top dose activity change, negative = inhibition, hits mostly inhibitors; actives 6.9% (n = 320,000); AID 504834, 2011; further: potency means the concentration at half of the fitted maximal effect
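P. falciparum expressing integrated firefly luciferase grown in erythrocytes (2% hematocrit, 0.05% parasitemia final) with compounds for 96 hours at 37 C, 5% CO2. Growth inhibition read as loss of luminescence after adding luciferase detection reagent.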
Pf growth 48h: Primary qHTS for delayed death inhibitors of the malarial parasite plastid, 48 hour incubation | P. falciparum luciferase growth in erythrocytes, 48 h | Potency, µM (doses to about 28.7 µM), for inactives: at the top dose activity change, negative = inhibition, usual class: inhibitors | actives 5.9% (n = 310,000) | AID 504832, 2011; further: potency means the concentration at half of the fitted maximal effect
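Read-out is firefly luciferase luminescence from an integrated reporter in P. falciparum, so falling signal marks reduced parasite growth. Infected erythrocytes were at 2% hematocrit and 0.1% parasitemia (final) in Albumax-supplemented RPMI 1640.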
* hit, by the source's call; ? = inconclusive; · = no result given; ! = repeats disagree; [ ] = another dose, or the depositor's remark. Shown are actives, neighbours in structure and some others; about 14% of the full set was active somewhere. Unless noted, the call rests on the fitted dose curve; in most records, active means well fitted curve in the direction sought with a large enough effect; inconclusive means small, poorly fitted or top-dose-only effect, or another doubt; inactive means no such curve, though single readings can be large; an effect the other way counts as inactive or inconclusive. On the % scale 0 is the no-effect control and ±100 the full control effect.

SMILES	Giardia FBPA inh	Sm TGR block	HCMV antiviral	Pf growth 96h	Pf growth 48h
O=C1CC(c2ccccc2)=Nc2ccc(Br)cc2N1	2%	11%	-68*	43%	-22%
O=C(CSc1ncnc2c1sc1ccccc12)Nc1ccc(Br)cc1	5%	-32%	-31	13µM*	-2%
C[n+]1ccccc1/C=C/c1ccc(C#N)cc1	?	45µM*	-22	?	15%
CCn1c(SCC(=O)Nc2nc3c(s2)CCCC3)nnc1-c1ccccc1	-3%	-14%	-14	13%	2.1µM*
Nc1cc(C(=O)OCC(=O)N2CCC(Cc3ccccc3)CC2)ccc1Cl	·	3%	-65*	?	5%
CCC(CC)NC(=O)C1CC(=O)N(CCc2ccc(F)cc2)C1 (centres undefined)	5%	3%	15	28%	2%
CC1(C)Cc2c(cnn2-c2ccccc2)C(NC(=O)CCCn2cncn2)C1 (centres undefined)	·	0%	66	12µM*	-19%
COc1cc(NCCCCCCCN)c2ncccc2c1	?	-16%	·	3.7µM*	2.6µM*
CCOC(=O)CC(=O)CSc1nc2ccccc2c(=O)n1-c1ccc(C(=O)N2CCOCC2)cc1	1%	-22%	-18	·	1.7µM*
O=C(CN(c1ccccc1Cl)S(=O)(=O)c1ccccc1)N/N=C/c1ccccc1C(=O)O	1%	-1%	-63*	?	?
CC(C)CNc1ncnc2c1ncn2[C@H]1CN(Cc2ccncc2)C[C@@H](CO)O1	·	·	-35	·	·
CCN(CC)c1cccc(OCC(=O)N(C)CCC#N)c1	?	-19%	10	10%	10µM*
Cc1cc(=O)n2[nH]c(-c3ccccc3Cl)cc2n1	0%	?	52	7.4µM*	-6%
COc1ccc(C(=O)NCc2c(C)nn(Cc3ccccc3)c2C)cc1S(=O)(=O)N1CCOCC1	·	-12%	-101*	?	?
COc1ccc(NC(=S)N/N=C/c2cccn2Cc2ccc(F)cc2Cl)cc1	0%	-10%	-40	?	3.7µM*
O=C(CSc1nc(=O)n(Cc2ccccn2)c2c1CCC2)Nc1ccccc1	·	6%	-7	·	·
O=C(Cc1ccc(Cl)c(Cl)c1)Nc1ccc2[nH]c(=O)[nH]c2c1	1%	-5%	-35	16%	31%
O=C(COC(=O)CCc1c[nH]c2ccccc12)Nc1ccccc1	·	1%	-2	26%	18%
N#Cc1c(/N=C/c2c(O)n(Cc3ccco3)c(=O)[nH]c2=O)sc2c1CCCC2	?	89µM*	1	?	51%
Clc1ccc([C@@H](OCCN2CCCCC2)c2ccccc2)cc1	3%[21.7 µM]	·	·	3.2µM*	?
CC(C)(CO)NCc1cc(Br)ccc1OCc1ccccc1	2%	0%	13	·	10µM*
COc1cc(/C(O)=C(\C#N)c2nc3ccccc3[nH]2)cc(OC)c1OC	-28%	1%	60	15µM*	?
COc1cccc(OC)c1C(=O)OCC(=O)N1CCC(Cc2ccccc2)CC1	·	·	-99*	·	·
O=C(NCc1ccco1)c1cc2nc(-c3ccc4c(c3)OCO4)cc(C(F)(F)F)n2n1	6%	8%	0	?	?
O=C(COn1nnc2ccc(S(=O)(=O)N3CCOCC3)cc21)Nc1c(F)c(F)c(F)c(F)c1F	-1%	0%	13	-19%	15%
SMILES	Giardia FBPA inh	Sm TGR block	HCMV antiviral	Pf growth 96h	Pf growth 48h
CC(=O)Nc1cccc(C(=O)OCC(=O)Nc2c(C)nn(-c3ccccc3)c2C)c1	·	-16%	-7	16%	0%
COC(=O)c1ccccc1NC(=O)Cn1cnc2c1c(=O)n(C)c(=O)n2C	·	·	19	·	·
O=C(c1ccco1)n1c(=S)nc2ccccn21	?	50µM*	8	1%	108%
Cc1nncn1-c1ccc(C(=O)Nc2cc(F)ccc2F)cc1	·	5%	17	·	·
CCCCNC(=O)C1C(c2ccc(C(F)(F)F)cc2)=Nc2ccccc2N1C(=O)c1cccc2ccccc12 (centres undefined)	·	·	-21	·	·
CN(C)[C@H]1CC[C@@]23CCCN2C(=O)CCC[C@H]3[C@H]1Cc1ccccc1	·	·	4	·	·
CN1[C@@H](C[C@@H](O)c2ccccc2)CCC[C@@H]1C[C@H](O)c1ccccc1	-4%[21.7 µM]	·	·	·	·
CC(/C=N/Nc1nc(C)cc(C)n1)=C\c1ccc(C(C)C)cc1	-12%	-7%	-4	?	10µM*
CCOc1ccc(CCNC(=O)c2cccc(S(=O)(=O)N3CCCC3)c2)cc1OCC	·	1%	-20	?	12µM*
COc1ccc2c(c1)CC/C(=C\Nc1ccc3c(c1)OCO3)C2=O	7.9µM*	6.3µM*	-8	·	4%
COc1ccccc1NC(=O)c1cc([N+](=O)[O-])ccc1N1CCOCC1	15%	-4%	36	?	-10%
COc1ccccc1C1NC(=O)NC(C)=C1C(=O)OC1CCC(C)CC1 (centres undefined)	-4%	-21%	-39	49%	14%
COc1ccc(NC2=CC(=O)N(C)C2=O)cc1	-27%	?	-5	72%	87%
CC1(C)Cc2c(c(N3CCCC3)nc3sc4c(N5CCN(CCO)CC5)ncnc4c23)CO1	-2%	?	42	10%	8.3µM*
COCc1cc(CNC(=O)C2CCC(=O)N(Cc3cccc(OC)c3)C2)[nH]n1 (centres undefined)	2%	0%	-33	-4%	9%
O=C(C1CCC(C(=O)N2CCc3ccccc32)CC1)N1CCc2ccccc21 (centres undefined)	0%	-6%	-20	8.3µM*	2%
COc1cccc(CNS(=O)(=O)c2c(C(=O)N3CCC(C)CC3)c(C)n(C)c2C)c1	·	5%	-3	·	·
Cc1cc(N2CCNCC2)nc2ccccc12	-17%	22µM*	115	?	-17%
CCn1cc(S(=O)(=O)Nc2ccc3c(c2)OCCO3)cn1	0%	11%	?	21%	104%
CCCOc1cccc(-c2cc(C(=O)NNC(=S)NCC)c3ccccc3n2)c1	-13%	7%	21	·	10µM*
N#Cc1c(N2CCN(C(=O)c3ccco3)CC2)nc(-c2ccccc2)c2c1CCCC2	0%	1%	-78*	16%[5.75 µM]	?

Compound activity: PubChem, National Center for Advancing Translational Sciences (NCATS)
